Assay results from PubChem BioAssay (NCATS).
Records with an inconclusive call do not appear. Entries that show only a call come without a potency. Activity calls are given as the source filed them. Unless noted, calls come from the whole dose curve; as a rule, active = well fitted curve in the direction sought with a large enough effect; inconclusive = small, poorly fitted or top-dose-only effect, or another doubt; inactive = no such curve, though single readings can be large; an effect the other way counts as inactive or inconclusive.

What was measured:
[1] = target: Calcium and integrin-binding protein 1 (Homo sapiens) (UniProt Q99828); test: Primary qHTS for Identification of Calcium Integrin Binding Protein 1 (CIB1) Competitor (AID 1508620); settings: CIB1-GST / FITC-alphaIIb peptide fluorescence polarization; series mostly up to 114 µM;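 note: GST tagged CIB1 binding a fluorescein labelled alphaIIb integrin peptide tracer; top concentration of the series differs between compounds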
Sequence of Calcium and integrin-binding protein 1 (Homo sapiens) (Q99828 whole entry, looked up): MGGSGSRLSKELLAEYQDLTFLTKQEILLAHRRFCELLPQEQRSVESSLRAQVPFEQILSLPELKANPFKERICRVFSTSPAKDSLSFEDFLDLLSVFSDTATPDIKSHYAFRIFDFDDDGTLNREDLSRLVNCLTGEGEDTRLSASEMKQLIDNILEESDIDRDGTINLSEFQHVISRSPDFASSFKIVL
Summary of the method: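 Fluorescence polarization competition: CIB1-GST (1 uM final) preincubated with compound 15 min at room temperature, then FITC-labeled alphaIIb peptide (100 nM final) added for another 15 min. Polarization read at Ex 480/Em 540.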

[2] = target: Cytochrome P450 2D6 (Homo sapiens) (UniProt P10635); test: Cytochrome P450 family 2 subfamily D member 6 (CYP2D6) small molecule antagonists: luciferase biochemical (cell-free) qHTS assay (AID 1645840; active = well fitted curve in the direction sought with a large enough effect in the repeat runs; an effect the other way counts as inactive or inconclusive; note: nearly all actives have a fitted effect of over 55% in size; note: potency is the fitted concentration of half-maximal effect); settings: P450-Glo CYP2D6 enzyme, luciferin luminescence, 1 h; series mostly up to 57.4 µM
Sequence of Cytochrome P450 2D6 (Homo sapiens) (P10635 whole entry, looked up): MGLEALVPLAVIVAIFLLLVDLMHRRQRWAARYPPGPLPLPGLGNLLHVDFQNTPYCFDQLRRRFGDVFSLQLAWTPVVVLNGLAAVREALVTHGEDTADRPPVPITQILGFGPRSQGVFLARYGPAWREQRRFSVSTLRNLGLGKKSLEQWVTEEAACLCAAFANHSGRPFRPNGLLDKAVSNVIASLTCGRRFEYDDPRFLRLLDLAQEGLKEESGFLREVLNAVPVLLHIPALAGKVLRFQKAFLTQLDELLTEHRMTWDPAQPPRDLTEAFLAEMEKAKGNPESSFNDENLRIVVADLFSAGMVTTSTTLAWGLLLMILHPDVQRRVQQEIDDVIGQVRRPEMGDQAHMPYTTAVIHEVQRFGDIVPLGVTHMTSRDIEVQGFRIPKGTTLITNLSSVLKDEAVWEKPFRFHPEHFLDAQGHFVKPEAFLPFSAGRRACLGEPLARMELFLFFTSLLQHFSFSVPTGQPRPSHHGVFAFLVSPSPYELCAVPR
Summary of the method: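 P450-Glo luminescent screen: recombinant CYP2D6 enzyme–proluciferin substrate mix preincubated with compound 10 min at room temperature, then NADPH regeneration added for 1 h at room temperature. Detection reagent added for 20 min; luciferin light read as relative luminescence units.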

Row | SMILES | Potency [1] | Potency [2]
1 | CC(=O)NCc1cccc(OC[C@@H](O)CNCCc2ccc(NS(=O)(=O)c3ccccc3)cc2)c1 | inactive | 0.849 µM (active)
2 | O=C(Nc1cc(C(F)(F)F)ccc1N1CCCCC1)c1ccncc1 | inactive | 8.49 µM (active)
3 | COc1ccccc1S(=O)(=O)Nc1ccc2c(c1)CN(C)C(=O)N2 | inactive | inactive
4 | O=C(c1ccc(OC(F)F)c(C#Cc2ccccn2)c1)N1Cc2cccnc2C1 | inactive | 21.3 µM (active)
5 | O=C(NCCN1CCC(n2c(=O)[nH]c3ccccc32)CC1)c1ccc2ccccc2c1 | inactive | 12 µM (active)
6 | CC[C@H](C(=O)Nc1ccccc1N1CCCC1)c1ccccc1 | inactive | 9.52 µM (active)
7 | N[C@@H]1c2cccnc2[C@H](OC(=O)N2CCC(n3c(=O)[nH]c4ncccc43)CC2)CC[C@H]1c1cccc(F)c1F | inactive | 6.74 µM (active)
8 | COc1cc(N(C)CCN(C)C)c(N)cc1Nc1nccc(-c2cn(C)c3ccccc23)n1 | inactive | 19 µM (active)
9 | CC(C)(C)c1ccc(C(=O)Nc2cn3cc(-n4ccnc4)ccc3n2)cc1 | inactive | inactive
10 | Cc1[nH]c2ccccc2c1CCNC(=O)c1cccs1 | inactive | 23.9 µM (active)
11 | COc1ccc(-c2ccc3c(N4CCOCC4C)nc(N4CCOCC4C)nc3n2)cc1CO (stereo not given) | inactive | inactive
12 | CC(C)Nc1nc(Nc2ccccc2)nc(-c2ccccc2)n1 | inactive | inactive
13 | O=C(NCCN1CCC(n2c(=O)[nH]c3ccccc32)CC1)c1cc2cc(F)ccc2[nH]1 | inactive | 15.1 µM (active)
14 | N#Cc1cccc(C(=O)Nc2cc(-c3ccccc3)nn2-c2ccccc2)c1 | inactive | inactive
15 | COC(=O)c1ccc2c(c1)nc(NC(=O)c1ccccc1)n2CCCc1ccccc1 | inactive | inactive
16 | Cc1cc(N2CCN(C(=O)Oc3ccc(-c4ccccc4)cn3)CC2)c2ccccc2n1 | inactive | 15.1 µM (active)
17 | O=C(NCCO)c1cccc(-c2cc(Nc3ccc(OC(F)(F)F)cc3)ncn2)c1 | inactive | 23.9 µM (active)
18 | CC(C)(C)c1ccc(-c2nc3c(N4CCN(Cc5ccc6nccnc6c5)CC4)cccc3[nH]2)cc1 | inactive | inactive

Row | SMILES | Potency [1] | Potency [2]
19 | CC(C)(C)c1ccc2c(c1)CC[C@H]2NC(=O)Nc1cccc2[nH]ncc12 | inactive | inactive
20 | CN(C)[C@@H]1CCc2[nH]c3ccc(NC(=O)c4ccc(F)cc4)cc3c2C1 | inactive | inactive
21 | COc1ccc(NC(=O)c2ccc(-c3ccc(-c4nnc(C)o4)cc3C)cc2)cc1N1CCN(C)CC1 | inactive | 30.1 µM (active)
22 | CNCCCC1(c2ccccc2)OC(C)(C)c2ccccc21 (stereo not given) | inactive | 6.74 µM (active)
23 | O=C(Nc1ccc(C(F)(F)F)cn1)N1CCN(c2ncccc2C(F)(F)F)CC1 | inactive | inactive
24 | COC(=O)N1CCC(n2ncc3c(N4CCOCC4)nc(-c4ccc(NC(=O)NC5CC5)cc4)nc32)CC1 | inactive | 16.9 µM (active)
25 | O=C(Nc1ccc(N(Cc2ccsc2)C(=O)Cn2nnc3ccccc32)cc1)C1CC1 | inactive | 4.77 µM (active)
26 | C=CC(=O)Nc1cc(-n2c(=O)ccc3cnc4ccc(-c5ccc(NS(C)(=O)=O)cc5)cc4c32)ccc1C | inactive | inactive
27 | COCc1c(Cl)ccc2c1CC[C@H]2c1ncc[nH]1 | inactive | 1.9 µM (active)
28 | C#Cc1cccc(Nc2nc3cc(C(=O)O)ccc3c3cncnc23)c1 | inactive | inactive
29 | Cc1c(C(=O)NCc2cccnc2)nn(-c2ccc(Cl)cc2Cl)c1-c1ccc(Cl)cc1 | inactive | 0.213 µM (active)
30 | C[C@@H](NC(=O)C(=O)c1c[nH]c2ccc([N+](=O)[O-])cc12)c1ccccc1 | inactive | inactive
31 | CCOc1ccc(CCNC(=O)c2cc3sc(Cl)cc3n2C)cc1OCC | inactive | inactive
32 | Fc1ccc(N2CCN(CCC3OCCc4ccccc43)CC2)cc1 (stereo not given) | inactive | 1.9 µM (active)
33 | CCC(CC)Nc1nc(C)c(-c2ccc(OC(F)(F)F)cc2OC)nc1OC | inactive | inactive
34 | O=C(CNC(=O)c1cccc(C(F)(F)F)c1)N[C@@H]1CCN(Cc2ccc(Cl)cc2)C1 | inactive | 0.0535 µM (active)
35 | Cc1cc(F)ccc1[C@H]1C[C@@H](N2CCN3C(=O)CC[C@H]3C2)CCN1C(=O)N(C)[C@H](C)c1cc(C(F)(F)F)cc(C(F)(F)F)c1 | inactive | 13.5 µM (active)
